# Source: PubChem BioAssay (NCI)
# Compounds without any hit were thinned out: in the full panel of roughly 83,000, 20% have a hit.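 Negative percent growth values reflect cell death: -40 means 40% of the cells present at the start died, and -100 means all died.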 Calls of active or inactive are those of the source. The calls were made as follows: active = growth percent below 10; inactive = the rest.
# Test system: OVCAR-3 ovarian
# Assay: NCI-60 one-dose screen, 48 h (100 = growth as untreated, 0 = no growth, -100 = all killed)
# Conditions: 10 µM unless noted
row,SMILES,growth
1,Fc1ccc(C2=NN(c3ccccc3)C(c3sc(N(CCCl)CCCl)nc3Cl)C2)cc1 (stereo not drawn),91.7% (inactive)
2,CC[C@H](C)[C@H](NC(=O)Nc1ccccc1)C(=O)N(C)[C@H](C[C@@H](OC(C)=O)c1nc(C(=O)N[C@@H](Cc2ccccc2)C[C@H](C)C(=O)OC)cs1)C(C)C,-40.4% (active)
3,c1ccc(CCN2CCCCC2Cc2ccccc2)cc1 (stereo not drawn),103% (inactive)
4,CC(=O)O[C@H]1CCC2(C)C(=CCC3C2CCC2(C)/C(=N/OC(=O)c4ccc(N(CCCl)CCCl)cc4)CCC32)C1 (stereo partly drawn),53.5% (inactive)
5,O=C(N/N=C/c1ccc(N(CCCl)CCCl)cc1)c1cc(=O)[nH]c(=O)[nH]1,115% (inactive)
6,O=[As]c1ccc(C(=O)c2ccc(Oc3ccccc3)cc2)cc1 (stereo not drawn),-93.9% (active)
7,O=[N+]([O-])c1cc([N+](=O)[O-])c(Cl)c(Cl)c1Cl,-99% (active)
8,Cc1cc(NC(=O)NCCOc2ccc(N3C(N)=NC(N)=NC3(C)C)cc2Cl)ccc1S(=O)(=O)F,53.2% (inactive)
9,COc1ccc2c(c1)NC1=C(C(=O)OC1)C2c1cc(OC)c(OC)c(OC)c1 (stereo not drawn),-41.9% (active)
10,C=CCc1ccc(OC(=O)Cc2ccccc2)c(OC)c1,110% (inactive)
11,CC(C)(O)/C=C/C(=O)[C@](C)(O)[C@H]1[C@H](O)C[C@@]2(C)[C@@H]3CC=C4[C@@H](C=C(O)C(=O)C4(C)C)[C@]3(C)C(=O)C[C@]12C,-28.9% (active)
12,C[C@]12CCc3sc(-c4ccc(Cl)cc4)nc3C1=CC[C@@H]1[C@@H]2CC[C@]2(C)C(=O)CC[C@@H]12,27.2% (inactive)
13,C=CCC1(CC)C(=O)NC(=S)NC1=O,105% (inactive)
14,NC(Cc1ccc2c(c1)OCO2)c1ccc2c(c1)OCO2 (stereo not drawn),120% (inactive)
15,O=C(CF)N(O)c1ccc(/C=C/c2ccccc2)cc1,23.9% (inactive)
16,COc1ccc(/C=C(/C(=O)N2CCCC2)c2cc(OC)c(OC)c(OC)c2)cc1N,0.49% (active)
17,Nc1nc(N)c(-c2ccc(Cl)c(Cl)c2)c(/C=C/c2ccc(S(=O)(=O)F)cc2)n1,95.4% (inactive)
18,Nc1c(Br)cc([N+](=O)[O-])cc1[N+](=O)[O-],108% (inactive)
19,Oc1ccc(O)c2c1C1(Cl)C(Cl)=C(Cl)C2(Cl)C1(Cl)Cl,40.4% (inactive)
20,CN(C)P1(N(C)C)=NP(N(C)C)(N(C)C)=NP(N(C)C)(N(C)C)=N1,106% (inactive)

row,SMILES,growth
1,CCCCNCCc1ccccn1,106% (inactive)
2,CNC(=O)Oc1cccc(OC)c1,121% (inactive)
3,C=C=[CH][Sn]([c]1ccccc1)([c]1ccccc1)[c]1ccccc1,-94% (active)
4,NC(=O)SCC(=O)Nc1ccc([As](=O)(O)O)cc1,103% (inactive)
5,C[C@]12CC[C@H]3[C@@H](C[C@@H]4N=C(c5ccc(O)cc5)S[C@@]45C[C@H](O)CC[C@]35C)[C@@H]1CC[C@@H]2O,38.6% (inactive)
6,CC1(C)N=C(N)N=C(N)N1c1ccc(CCCCc2ccc(S(=O)(=O)F)cc2)cc1,33.2% (inactive)
7,Nc1c(Br)cc2c3c(cccc13)-c1ccccc1-2,64.4% (inactive)
8,COc1cc2c(cc1OC)CN(C)C(C)C2 (stereo not drawn),113% (inactive)
9,CC(C)C1c2ccc(O)cc2Oc2nc(N)c(C#N)c(N)c21 (stereo not drawn),124% (inactive)
10,c1ccc2nc(OCCN3CC3)ccc2c1,74.3% (inactive)
11,CC1(C)N=C(N)N=C(N)N1c1ccc(CNC(=O)Nc2ccc(S(=O)(=O)F)c(Cl)c2)c(Cl)c1,48.9% (inactive)
12,c1ccc(-c2ccc3ccccc3[o+]2)cc1,100% (inactive)
13,CSc1ccccc1NP1(=O)OCC(C)([N+](=O)[O-])CO1 (stereo not drawn),107% (inactive)
14,CC1COC(=O)C1 (stereo not drawn),107% (inactive)
15,C[CH2][Pb]([CH2]C)([CH2]C)[O]C(=O)COc1ccccc1,-2.95% (active)
16,COc1ccc(/C=C\c2cc(OC)c(OC)c(OC)c2)cc1N/C=C\C(=O)c1c[nH]c2ccccc12,-9.54% (active)
17,CCCC(C)(C)c1ccc2c(c1)OC(C)(C)[C@@H]1CC=C(C)C[C@@H]21,102% (inactive)
18,OC1(c2ccc(Cl)cc2Cl)c2ccccc2C2=NCCN21 (stereo not drawn),85.6% (inactive)
19,CC1(CF)NC(=O)NC1=O (stereo not drawn),115% (inactive)
20,O=C(Nc1ccc(S(=O)(=O)F)cc1)Oc1ccccc1,105% (inactive)

# Test system: HS 578T breast
# Assay: as above
# Conditions: 10 µM unless noted
row,SMILES,growth
1,CC[C@H](C)[C@H](NC(=O)Nc1ccccc1)C(=O)N(C)[C@H](C[C@@H](OC(C)=O)c1nc(C(=O)N[C@@H](Cc2ccccc2)C[C@H](C)C(=O)OC)cs1)C(C)C,5.14% (active)
2,c1ccc(CCN2CCCCC2Cc2ccccc2)cc1 (stereo not drawn),116% (inactive)
3,CC(=O)O[C@H]1CCC2(C)C(=CCC3C2CCC2(C)/C(=N/OC(=O)c4ccc(N(CCCl)CCCl)cc4)CCC32)C1 (stereo partly drawn),27% (inactive)
4,O=C(N/N=C/c1ccc(N(CCCl)CCCl)cc1)c1cc(=O)[nH]c(=O)[nH]1,105% (inactive)
5,O=[As]c1ccc(C(=O)c2ccc(Oc3ccccc3)cc2)cc1 (stereo not drawn),59.7% (inactive)
6,COc1ccc2c(c1)NC1=C(C(=O)OC1)C2c1cc(OC)c(OC)c(OC)c1 (stereo not drawn),31% (inactive)
7,C=CCc1ccc(OC(=O)Cc2ccccc2)c(OC)c1,114% (inactive)
8,C[C@]12CCc3sc(-c4ccc(Cl)cc4)nc3C1=CC[C@@H]1[C@@H]2CC[C@]2(C)C(=O)CC[C@@H]12,44.6% (inactive)
9,C=CCC1(CC)C(=O)NC(=S)NC1=O,102% (inactive)
10,O=C(CF)N(O)c1ccc(/C=C/c2ccccc2)cc1,99% (inactive)
11,COc1ccc(/C=C(/C(=O)N2CCCC2)c2cc(OC)c(OC)c(OC)c2)cc1N,15.2% (inactive)
12,Nc1c(Br)cc([N+](=O)[O-])cc1[N+](=O)[O-],106% (inactive)
13,CN(C)P1(N(C)C)=NP(N(C)C)(N(C)C)=NP(N(C)C)(N(C)C)=N1,114% (inactive)
14,CCCCNCCc1ccccn1,107% (inactive)
15,CNC(=O)Oc1cccc(OC)c1,109% (inactive)
16,C=C=[CH][Sn]([c]1ccccc1)([c]1ccccc1)[c]1ccccc1,27% (inactive)
17,NC(=O)SCC(=O)Nc1ccc([As](=O)(O)O)cc1,82.3% (inactive)
18,C[C@]12CC[C@H]3[C@@H](C[C@@H]4N=C(c5ccc(O)cc5)S[C@@]45C[C@H](O)CC[C@]35C)[C@@H]1CC[C@@H]2O,4.16% (active)
19,Nc1c(Br)cc2c3c(cccc13)-c1ccccc1-2,50% (inactive)
20,COc1cc2c(cc1OC)CN(C)C(C)C2 (stereo not drawn),107% (inactive)
21,CC(C)C1c2ccc(O)cc2Oc2nc(N)c(C#N)c(N)c21 (stereo not drawn),91.4% (inactive)
22,c1ccc2nc(OCCN3CC3)ccc2c1,98.3% (inactive)
23,c1ccc(-c2ccc3ccccc3[o+]2)cc1,94.1% (inactive)
24,CSc1ccccc1NP1(=O)OCC(C)([N+](=O)[O-])CO1 (stereo not drawn),103% (inactive)
25,C[CH2][Pb]([CH2]C)([CH2]C)[O]C(=O)COc1ccccc1,4.72% (active)
26,COc1ccc(/C=C\c2cc(OC)c(OC)c(OC)c2)cc1N/C=C\C(=O)c1c[nH]c2ccccc12,37.5% (inactive)
27,OC1(c2ccc(Cl)cc2Cl)c2ccccc2C2=NCCN21 (stereo not drawn),77.7% (inactive)
28,CC1(CF)NC(=O)NC1=O (stereo not drawn),108% (inactive)
